About 8,600 (12%) of roughly 69,000 compounds showed an effect of 50% or more. The entries come from a sample that favours strong results as a whole.

The assay concerns Plasmodium berghei. The experiment in a line: Screen against P. berghei liver stage (PbLuc), transformed with Luciferase, at 10uM. The assay is classed as functional, HepG2. As to conditions: tested at 10 uM.
`Cc1oncc1C(=O)N1CC[C@H]2C[C@H](c3ccncn3)O[C@@H]2C1`: the INHIBITION is listed as 11.3%.
As for `Cc1noc(C)c1-c1n[nH]c2c1CN(S(=O)(=O)c1cccnc1)CC2`, the figure is 23.3%.
With `CCOCCCNC(=O)c1cc(OC)c2ccoc2c1`, the INHIBITION was found to be 6.11%.
As for `O=C1[C@H]2CN(C(=O)[C@H]3CCCO3)C[C@H]2CN1CCN1CCCC1`, the figure is 1.34%.
For the molecule `Cc1ncc(-c2ccccn2)c(CCNC(=O)CCC2CCCO2)n1` (centres undefined), the INHIBITION is given as 28.5%.
As for `c1cnnc(N2CCCC(NCc3cccc4c3OCCCO4)C2)c1` (centres undefined), the figure is 11.9%; as for `Cc1cccc(N2CC[C@H]3CO[C@H](CN(C)Cc4ccco4)[C@H]3C2)n1`, 46.4%; as for `CO[C@H]1CCN(S(=O)(=O)c2cn(C)cn2)[C@H]1Cc1ccccc1`, -8.85%.
As for `COCCCNS(=O)(=O)c1ccc(N2CCCCS2(=O)=O)cc1`, the figure is 73.4%.
For `O=C(c1cccc(CNCC=Cc2ccccc2)c1)N1CCCC1` the value was 58.5%; for `COc1ccc(-c2nc3c([nH]2)CCNC3)c(OC)c1OC`, 28.7%; for `CN1CCOC(CN(C(=O)CN2CCCC2=O)c2nccs2)C1` (centres undefined), 48.1%.
Turning to `CCOCc1ccccc1NC(=O)NCC(C)(O)c1ccsc1` (centres undefined), the INHIBITION stood at 11%.
Consider `O=C(C1CCC2(CCN(CC3CCOCC3)CC2)O1)N1CCCCO1` (centres undefined), for which the INHIBITION is recorded as 38.3%.
For `Cc1cnc(C)c(N2CCC(c3nccn3Cc3cscn3)CC2)n1` the value was 8.51%.
For `COCCC(=O)N1CCn2cc(CN3CCN(C)CC3)nc2C1` the value was -17.2%.
For `O=C(NCC(=O)N1CCc2ccccc2C1)c1ccoc1` the value was 26.3%; for `CCn1cc(CN2CCCN(C(=O)CCc3nccs3)CC2)cn1`, 1.78%.
Take `COCCN1CC(C(=O)Nc2ccc3c(c2)CCC(=O)N3C)CC1=O` (centres undefined): the INHIBITION was -22.6%.
With `Cc1ccccc1NC(=O)N1CCN(C(=O)C2CC2)[C@@H]2CS(=O)(=O)C[C@@H]21`, the INHIBITION was determined as -5.22%.
Consider `COc1ccc(-c2nc(C3CCNCC3)cc3c2ncn3C)cc1`, for which the INHIBITION stood at 53%.
As for `CN(C)C(=O)N1CCN(Cc2cnn(C)c2)CC2(CNC(=O)C2)C1` (centres undefined), the figure is 17.6%.
For the molecule `Cc1ccoc1C(=O)N1C[C@H](OCC2CC2)[C@H]2OCCC[C@H]21`, the INHIBITION is given as -31%.
For `Cn1nccc1C(=O)N1CCCN(CCCc2ccccc2)CC1` the value was -16.8%; for `Cc1nn(C)c(C)c1CN(C)C(=O)c1cc(NC(=O)C2CC2)n(C)n1`, 44.05%; for `Cc1nc(C(C)C)sc1C(=O)NCCSc1ccccn1`, -71.3%.
Turning to `Cc1cc(C)c2nc(CN3CCC(CN)C3)cc(O)c2c1` (centres undefined), the INHIBITION worked out at -8.75%.
Take `COc1cccc(S(=O)(=O)CCN2CCC3(CC2)OCCO3)c1`: the INHIBITION worked out at 60%.
For `Cc1ccccc1CN(CCN(C)C)Cc1ccc(C(=O)O)cc1` the value was -4.37%.
`Cc1noc(C2CCCN(Cn3cc(Br)cn3)C2)n1` (centres undefined): the INHIBITION was -12.2%.
For `Cc1cnn(-c2cccc(N3CCCC3)n2)c1` the value was 30.3%; for `CC(C)Cc1nc(-c2ccnc(N3CCNCC3)n2)no1`, 31.2%; for `O=C(NC1CCCC1)c1cc(C2CCCNC2)n[nH]1` (centres undefined), 9.98%.
Regarding `COc1ccccc1N1CCN(C(=O)Cn2nc(C)cc2C)CC1(C)C`, the INHIBITION is 52.8%.
As to `Cc1nc(C(=O)N(C)C2CC(=O)N(Cc3ccccc3)C2=O)cs1` (centres undefined), the INHIBITION came to 8.51%.
For the molecule `CC(=O)NCC(=O)N1CCN(CCN(C)C)c2ncccc2C1`, the INHIBITION was 6.79%.
Regarding `CC[C@@H](Cn1ncc2ccccc2c1=O)NC(=O)c1ccco1`, the INHIBITION came to 34.1%.
Regarding `C[C@H](CCO)NS(=O)(=O)c1ccc(Br)cn1`, the INHIBITION amounted to 21.7%.
For `COc1ccc(CN2CC[C@H]3[C@H](CO[C@H]3CNC(=O)N(C)C)C2)cc1` the value was 4.61%; for `O=C(c1ccoc1)N(Cc1ccccn1)C1CC1`, -0.87%.
For `COCc1cnc2n1CCN(C(=O)c1cnc3ccccc3c1)C2C` (centres undefined) the value was 11.3%; for `Cc1c(Cl)cc(C(=O)N(CCO)Cc2nccn2C)cc1Cl`, -8.47%; for `Cc1nn2cccnc2c1C(=O)NCc1ccccc1OCC1CC1`, 18.3%.
For `Fc1cccc(-c2nnn3c2COC(CNCc2nccs2)C3)c1` (centres undefined) the value was 50.3%; for `CC1COCCN1C(=O)c1cnccn1` (centres undefined), 53.5%; for `FCCOc1cccc(NCc2c[nH]nc2-c2cccnc2)c1`, 34.6%.
For `COc1c(CNCc2cccnc2N2CCCCC2)c(C)nn1C`, the INHIBITION is reported as -91.6%.
On to `Cc1ccc(C(=O)N2CC[C@]3(C[C@@H](OCc4ccccn4)CO3)C2)nc1`, for which the INHIBITION was determined as 35.7%.
Consider `Fc1ccccc1C1(CNC2CCOC3(CCOCC3)C2)CCCC1` (centres undefined), for which the INHIBITION turned out to be 14.4%.
Consider `CC(C)CN1CC[C@@H]2[C@H](CC1)N(C(=O)c1ccccc1)CCS2(=O)=O`, for which the INHIBITION was found to be 36.9%.
As for `Cc1cccc(CN2CC[C@H]3[C@H]2CCN3Cc2cnn(C)c2)n1`, the INHIBITION came to 51.6%.
For the molecule `CC(C1CCN(Cc2ccc(N(C)C)nc2)CC1)N1CCOCC1` (centres undefined), the INHIBITION was 36.2%.
For `CC(=O)c1ccc(F)cc1-c1cc(NCCO)nc2[nH]ccc12` the value was -110%; for `Cc1ccc(CN2CCN(c3cncc(N(C)C)n3)CC2=O)cc1C`, 56.3%.

(Values after ChEMBL document CHEMBL4513216, “Probing the Open Global Health Chemical Diversity Library for Multistage-Active Starting Points for Next-Generation Antimalarials” (ACS Infect Dis, 2020).)
